What all share (assay): NCI-60 one-dose screen, 48 h (100 = growth as untreated, 0 = no growth, -100 = all killed)
Details in all cases: 10 µM unless noted

For test [1], the system named is DU-145 prostate.
For test [2], the system named is K-562 leukemia.
Test [3] deals with MDA-MB-231 breast.
For test [4], the system named is RXF 393 renal.
The subject of test [5] is SF-268 CNS.
Test [6] relates to SF-295 CNS.
The subject of test [7] is SF-539 CNS.
Test [8] concerns M14 melanoma.
Test [9] relates to HCT-15 colon.
Test [10] concerns HT29 colon.
The subject of test [11] is SNB-75 CNS.
The subject of test [12] is SNB-19 CNS.
Test [13] concerns U251 CNS.
In test [14] the test system is PC-3 prostate.
Test [15] relates to SK-MEL-5 melanoma.
Test [16] has as its system UACC-62 melanoma.
Test [17] has as its system LOX IMVI melanoma.
The subject of test [18] is SK-MEL-28 melanoma.
The subject of test [19] is MALME-3M melanoma.

The record followed here is PubChem BioAssay (NCI).

The panel holds about 83,000 compounds, 20% with a hit somewhere; the sample as a whole holds those more often.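 Method: cells in 96-well plates; compound added at one concentration; 48 h incubation; percent growth measured; values under 10 scored active.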 A number with no mark means an inactive call. Active and inactive are the calls of the source.

Take `COc1ccc(-n2c(=O)c3ccccc3n(Cc3ccc(C(=O)NO)cc3)c2=O)cc1`: the growth in test [1] is 20.2%; in test [2], 1.76% (active); in test [3] it was 47.4%; in [4], -41.6% (active); in test [5] it was 32.5%; in [6], 4.34% (active). Further, the growth in test [7] is -10.6% (active); in [8], -7.23% (active); in [9], 61.3%; in test [10], 29.6%; in [11], 11%; in test [12], 18.1%. The growth was -40.2% (active) in test [13]; -24.6% (active) in [14]; 6.91% (active) in test [15]; -30.8% (active) in [16]; -71.5% (active) in test [17]; -17.4% (active) in test [18].
Regarding `COc1cnc2c(c1)C(=O)c1c-2n(CCCN2CCC(N)CC2)c(=O)c2cc([N+](=O)[O-])ccc12`, the growth was 13.2% in test [1]; 49.2% in test [2]; 57.9% in test [3]; 64.4% in test [4]; 50% in [5]; 24.2% in [6]. For the same compound, the growth in test [7] is 70.3%; in test [8] it was 52.9%; in [9], 49%; in test [10], 36.5%; in test [11] it was 60.9%; in test [12], 39.8%. In addition, the growth in [13] was 39.4%; in [14] it was 40.7%; in [15], 72.4%; in [16], 49.8%; in test [17] it was 21.2%; in [18], 116%.
Regarding `CC(CCCC(=O)O)c1ccoc1` (centres undefined), the growth is 103% in test [1]; 103% in test [2]; 96.8% in test [19]; 109% in test [3]; 95.8% in [5]; 95.4% in test [6]. Moreover, the growth in test [7] is 102%; in [8] it was 97.2%; in test [9], 102%; in [10], 95.5%; in [11], 92.6%; in [12], 111%. Also, the growth was 109% in test [13], 98.4% in test [14], 106% in [15] and 109% in test [18].
Regarding `CCN(CC)CCCC(C)Nc1cc(-c2ccc(C(F)(F)F)cc2)c(C#N)c2nc3ccccc3n12` (centres undefined), the growth in test [1] was 7.4% (active); in [2], -46.1% (active); in test [3], -38% (active); in [4], -75.7% (active); in [5] it was 14.6%; in test [6], -25.9% (active). Also, the growth in test [7] is -75.1% (active); in test [8], -69.6% (active); in test [9], 3.48% (active); in test [10], -2.76% (active); in [11] it was -56.1% (active); in test [12], 34.9%. Moreover, the growth in test [13] is 3.09% (active); in test [14], 22.1%; in test [15], -89.9% (active); in [16], -67.3% (active); in test [17], -80.6% (active); in test [18] it was -64.7% (active).
`CC(C)(C)CC(C)(C)Nc1c(-c2c(O)c3ccccc3oc2=O)nc2c(Cl)cc(C(F)(F)F)cn12`: the growth in test [1] is 114%; in test [2] it was 94%; in test [3], 100%; in test [4] it was 110%; in test [5], 107%; in test [6], 95.9%. The growth in test [7] is 99.1%; in [8], 92.2%; in test [9] it was 107%; in test [10] it was 105%; in test [11], 85.7%; in test [12], 101%. The growth in test [13] was 101%; in test [14] it was 79.6%; in test [15] it was 97.8%; in test [16] it was 93.4%; in [17] it was 98.1%; in test [18], 113%.
As for `COC(=O)CC[C@@H](C)[C@H]1CC[C@H]2C3CC[C@@H]4C[C@@H]5CC[C@]4(C)[C@@]3(O5)[C@H](Br)[C@@H](Br)[C@]12C` (some centres undefined), the growth in test [1] was 101%; in [2] it was 78.2%; in test [19], 103%; in test [3] it was 99.4%; in test [5], 91.2%; in test [6] it was 99.3%. Further, the growth in test [7] is 103%; in test [8] it was 90.6%; in test [9] it was 97.3%; in test [11] it was 84.3%; in test [13], 88.6%; in [14], 77.9%. Also, the growth in test [15] is 99.3%; in [16], 86.3%; in [17] it was 97.1%; in test [18] it was 105%.
Take `Cc1ccccc1Nc1nc2nonc2nc1Nc1cccc(C)c1C`: the growth was 71.9% in test [1]; 39.5% in [2]; 78.6% in test [19]; 72.7% in test [3]; 72.8% in [5]; 41.5% in [6]. Besides, the growth was 88.1% in [7]; 58.4% in test [8]; 44.8% in [9]; 46.9% in test [10]; 75.8% in [11]; 29.9% in test [13]. Also, the growth in test [14] is 42.2%; in test [15], 5.63% (active); in [16], 22.8%; in [17] it was 54%; in test [18], 79.7%.
With `Nc1c2c(c(O)c3c1=C(CO)C=N3)=NCCS2`, the growth in test [1] is -93% (active); in test [2], -33.1% (active); in test [19], -96.6% (active); in [3], 2.38% (active); in test [5], -47.9% (active); in test [6], -94.5% (active). For the same compound, the growth in [7] is -95.8% (active); in test [8] it was -89.7% (active); in [9], -87.1% (active); in test [10] it was -20.9% (active); in test [11], -79.2% (active); in [13] it was -91.5% (active). For the same compound, the growth was -51.8% (active) in test [14]; -99.1% (active) in test [15]; -79.9% (active) in [16]; -89.5% (active) in test [17]; -79% (active) in [18].
Take `C=CC[n+]1c(/C=C/C=C2\N(C)c3ccccc3C2(C)C)sc2ccc(OC)cc21`: the growth was 25.6% in test [1]; 10.3% in test [2]; 5.31% (active) in test [19]; 26.1% in test [3]; 32.7% in test [5]; -17.7% (active) in [6]. Moreover, the growth was 25.7% in test [7]; 23% in [8]; 12.8% in test [9]; 9.18% (active) in test [10]; 20% in test [11]; 15.9% in test [13]. The growth in [14] was 17.6%; in test [15], -90.7% (active); in test [16], 19.5%; in test [17], 15.9%; in test [18], 37.5%.
As for `O=C1CC(c2ccc3c(c2)OCO3)c2ncn(-c3ccc(Cl)cc3)c2N1` (centres undefined), the growth in test [1] was 18.3%; in test [2], 14.3%; in [19], 62.6%; in test [3], 44.3%; in test [5], 44.4%; in test [6], 70.8%. For the same compound, the growth was 1.25% (active) in test [7]; -2.01% (active) in test [8]; 24.2% in test [9]; 30.1% in [11]; 47.8% in test [12]; 21.9% in [13]. Further, the growth in [14] is 45.1%; in test [15], 24.8%; in [16], 34.4%; in [17], 51.7%; in test [18] it was 55.4%.
In the case of `COc1cnc2c(c1)C(=O)c1c-2n(CCCn2ccnc2)c(=O)c2cc(Cl)ccc12`, the growth is 2.01% (active) in test [1]; 5.92% (active) in test [2]; 55.2% in test [3]; -33.6% (active) in test [4]; 21.9% in test [5]; 0.124% (active) in [6]. For the same compound, the growth in [7] was -11.6% (active); in test [8], -2.18% (active); in [9] it was 28.9%; in [10], -31.5% (active); in [11] it was 19%; in test [12], 20.2%. Further, the growth in test [13] was -31% (active); in test [14] it was 24.8%; in [15] it was -49.9% (active); in test [16], -43.1% (active); in test [17], -52.5% (active); in test [18], 52.2%.
As to `CCC1(/C=N/NC(N)=S)NC(=O)NC1=O` (centres undefined), the growth in [1] is 112%; in test [2] it was 109%; in test [19], 107%; in test [3], 102%; in test [5], 106%; in [6], 107%. Further, the growth in test [7] is 109%; in [8], 103%; in test [9], 107%; in test [10], 94.9%; in test [11], 95.9%; in test [13], 86.8%. Besides, the growth in test [14] is 85.1%; in test [15] it was 102%; in test [16], 104%; in test [17], 102%; in test [18], 111%.
For the compound `CC1(C)NC(=O)c2[nH]c3c(Cl)c(Cl)ccc3c2C1C#N` (centres undefined), the growth in [1] was 92.9%; in test [2], 69.2%; in test [19], 99.7%; in test [3], 91.2%; in test [5] it was 94.8%; in test [6], 59.3%. Further, the growth was 85.4% in test [7]; 106% in test [8]; 87.9% in test [9]; 78.2% in [10]; 75.7% in test [11]; 87.5% in test [12]. The growth in test [13] was 81.7%; in [14], 79.6%; in test [16], 73.1%; in test [18] it was 103%.
With `Nc1c(C(=O)c2ccccc2)sc2nc(-c3cccs3)ccc12`, the growth was 20.6% in test [1]; 14.1% in [2]; 72.5% in test [19]; 37.9% in [3]; 45.7% in test [5]; 5.01% (active) in [6]. Besides, the growth was 1.09% (active) in [7]; 30.2% in [8]; 24.7% in test [9]; 32.4% in test [11]; 36.1% in test [12]; 17.6% in [13]. Also, the growth in test [14] is 23%; in test [15] it was 17.5%; in test [16] it was 11.8%; in test [17], 44.8%; in test [18], 72.6%.
On to `CCc1nc2cc(/C=C/C(=O)NO)ccc2c(=O)n1CCc1ccc(OC)cc1`, for which the growth in test [1] was 7.21% (active); in [2], 8.06% (active); in test [3], 16.8%; in [4], -25% (active); in [5], 26.4%; in test [6] it was 21.3%. For the same compound, the growth in test [7] is 26.5%; in [8] it was 16.3%; in test [9] it was 25.2%; in test [10], 6.61% (active); in [11], 24.1%; in test [12] it was 35.9%. Besides, the growth in test [13] was 16.5%; in test [14], 22.9%; in [15], 0.923% (active); in test [16], -5.16% (active); in test [17] it was -21.8% (active); in test [18], 30%.
In the case of `CCN1/C(=C/C=C/c2n(-c3ccccc3)c3ccc(-c4nc5ccccc5s4)cc3[n+]2CC)N(c2ccccc2)c2ccc(-c3nc4ccccc4s3)cc21`, the growth in [1] was -47.9% (active); in test [2] it was 10.2%; in test [19], -44.5% (active); in test [3], 16.9%; in test [5] it was 9.74% (active); in [6] it was -30.4% (active). The growth was -13.7% (active) in test [7]; -11.2% (active) in [8]; 14.9% in test [9]; 10.8% in [10]; 18.6% in test [11]; 24.7% in test [12]. The growth in [13] is 4.79% (active); in test [14], 16.2%; in test [16], 30.5%; in [17], 1.77% (active).
